Pf Dd2 growth: blocks in vitro growth of P. falciparum Dd2; P. falciparum Dd2 growth, SYBR Green, 72 h; Potency, µM (titrated, usually from 28.9 µM), actives largely listed as inhibitors; 120,000 compounds, 4.3% hits; active = well fitted inhibition curve with a large enough effect; note: nearly all actives have a fitted effect of over 65% in size
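Readout: SYBR Green fluorescence, 485 nm excitation, 535 nm emission, after ~16 h lysis at 37C. Before that, Dd2-infected red cells (2.5% hematocrit) grew 72 h with compound, 29 uM top final concentration.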
Hits are given with their value; i = inactive; ! = not active in a repeat; [ ] = another dose, or the depositor's remark. This is one part of a sample in which hits are shown more often than they occur.

SMILES | Pf Dd2 growth
COc1ccccc1OCCNC(=O)C1(C)CCCCC(=O)N1 (stereo not drawn) | i
CCCC(=O)N1CC2(CCCN2CC2CC2)Cc2ccccc21 (stereo not drawn) | 8.9µM
O=C(O)CCCC(=O)N1Cc2ccccc2CC2(CCCN(CC3CCCCC3)C2)C1 (stereo not drawn) | i
CN(C)c1ccc(-c2noc([C@@H]3CCCN3Cc3ccc(CO)o3)n2)cn1 | 7.9µM
Cc1ccc(-c2nn3c(=O)cc(CN4CCN(C(=O)COc5ccc(C)c(C)c5)CC4)nc3s2)cc1 | i
CCc1ccc(CNC(=O)c2nn(-c3ccc(C)cc3)c(=O)c3c2c2ccccc2n3C)cc1 | i
C[S+](=O)([O-])N1CC2(CCCN2CC2CCCCC2)Cc2ccccc21 (stereo not drawn) | 8.9µM
CC(=O)N1CCOc2cc(S(=O)(=O)Nc3cc(C(F)(F)F)ccc3Cl)c(C)cc21 | i
Oc1ccc(Cl)cc1Nc1nc2ccccc2n2cnnc12 | i
COc1ccccc1C(=O)N1CCC2(CC1)CC(c1cccnc1)=NO2 | i
Cc1cc(NC(=O)c2ccc3c(c2)N(C)C2CCCCCN2C3=O)ccc1Cl (stereo not drawn) | i
Cc1ccccc1NC(=O)N1CCC(CCNC(=O)CCCc2ccccc2)CC1 | i
COc1cc(OC)c(C2C(C(=O)Nc3ccccc3)=C(C)Nc3ncnn32)cc1OC (stereo not drawn) | i
O=C1NC(=NC2CCCC2)C2(CCCN([S+](=O)([O-])c3cccc(C(F)(F)F)c3)C2)N1c1cc(F)cc(F)c1 (stereo not drawn) | 10µM!
COc1cncc(Nc2cnc3ccc(-c4ccc(OC)nc4)nn23)c1 | i
COc1ccc(-c2[nH]nc3nc(-c4cc(OC)c(OC)c(OC)c4)cc(C(=O)O)c23)cc1 | i
CCCNC(=O)[C@H]1CCC[C@H]1NC(=O)c1ccc(OC)cc1 | i
CC(=O)NCC(=O)N1Cc2ccccc2CC2(CCN(Cc3ccccc3)C2)C1 (stereo not drawn) | i
CCc1cccc(C)c1NC(=O)CN1C=C(C(=O)OC)C(C)=NS1(=O)=O | i
Cc1cc(C)c(CNC(=O)c2cc(-c3ccccc3C)cc3c2OCCN3C(C)C)c(=O)[nH]1 | i
Cc1ccc(-c2nnc(Nc3cccc(Br)c3)c3ccccc23)cc1S(=O)(=O)N1CCN(C)CC1 | 7.94µM
O=C(NCCc1ccccc1)c1cnn(-c2ccc(F)cc2)c1-n1cccc1 | i
COc1ccc(CCNC(=O)Cn2cccc2-c2nc(-c3ccc(F)cc3)no2)cc1OC | i
O=C(c1cc(-c2ccccc2)n[nH]1)N1CCCC(Cc2noc(-c3cccnc3)n2)C1 (stereo not drawn) | i
CN(CC1CCOC1)S(=O)(=O)c1ccc(F)cc1F (stereo not drawn) | i[5.79 µM]
SMILES | Pf Dd2 growth
O=C(Nc1ccc(Cl)cc1)c1cc2c(-c3ccccc3)nn(-c3ccccc3)c2s1 | 1.1µM
Cc1nnc(-c2cc(-c3cccc(OC(F)(F)F)c3)ccn2)n1CCN1CCOCC1 | i
COCCOC1CN(C2CCN(C(=O)c3ccc(OC)c(F)c3)CC2)C12CCCCC2 (stereo not drawn) | i
CCn1ncc(N2CCC(NC(=O)c3ccc(OC)cc3)CC2)cc1=O | i
COC[C@@H]1CN(Cc2cccc(OC)c2OC)C[C@H]1c1ccncc1 | i
CNC(=O)N1CCC(Cc2ncc(C)n2CCOC)C1 (stereo not drawn) | i
O=C(Nc1ccc(-c2nnc3n2CCCC3)cc1)Nc1cccc(Cl)c1 | i
c1ccc(Nc2cc3c(cn2)CN(Cc2c[nH]c4ccccc24)CCN3)cc1 | 4.5µM
COCCOCC(=O)N1CC(Oc2ccccc2-c2nc(C3CC3)no2)C1 | i
CCN(C(=O)CSc1nnc(-c2ccc(Cl)cc2)o1)c1ccccc1 | i
Cc1ccccc1C(=O)N1CCc2nc3cc[nH]n3c(=O)c2C1 | i[5.79 µM]
COc1ccc(OC)c(NC(=O)C2CCCCC(=O)N2)c1 (stereo not drawn) | i
Cc1ccccc1Nc1c(-c2cccc(Cl)c2)nc2ncccn12 | i
Fc1ccc(-c2cc(CC3(NCc4cccnc4)COC3)no2)cc1 | i
CCn1cc(CN(C)C(=O)CCC[C@H]2NC[C@@H]3C[C@H]2CN(Cc2ccccc2)C3)c(C)n1 | i
O=C1Nc2ccccc2CC12CCN(Cc1ccsc1)CC2 | 11µM
Cc1ccc([S+](=O)([O-])N2CCCC(c3nn(-c4ccc(Cl)cc4)c(=O)[nH]3)C2)cc1 (stereo not drawn) | i
O=C1N(C2CCOCC2)C[C@H]2CN(Cc3cccc(Cl)c3)CCN12 | i
Cc1ccc(CNC(=O)Cn2c(N3CCc4ccccc4C3)nc(C)cc2=O)cc1 | i
CC(C)Cc1cc(C(=O)N2CCCC(c3ccc(C(=O)O)cc3)C2)nc(=O)[nH]1 (stereo not drawn) | i
CCc1ccccc1NC(=O)c1sc2nc(C)cc(COC)c2c1N | i
COC1C(=O)N(C2CCN(Cc3ccc(F)cc3F)CC2)C12CCOCC2 (stereo not drawn) | i
CC(=O)N1CC2(CCN(Cc3cccc(C(N)=O)c3)CC2)Cc2ccccc21 | i
O=C(NCc1cccc(Cl)c1)C(=O)Nc1ccc2nc3n(c(=O)c2c1)CCCCC3 | i
Cc1ccc2oc(=O)c3cnn(CC(=O)N4CCN(c5ccccc5)CC4)c3c2c1 | i[5.79 µM]
SMILES | Pf Dd2 growth
Cc1cc2cc(-c3c(C)noc3C)nc(NCC3CC3)c2o1 | i
COc1ccc(-c2nc(C3CC(=O)N(C4CCCCC4)C3)no2)cc1 (stereo not drawn) | i
CCOc1ccccc1NC(=O)CSc1nc2cc(OC)c(OC)cc2c2nc(CCn3c(C)nc4ccccc43)nn12 | 3.16µM
O=C(COc1ccccc1)N1CCC([C@@H]2CNC[C@H]2CO)CC1 | i
O=C(N[C@H](c1ccccn1)C1CC(O)C1)C1(c2ccc(Cl)cc2)CCC1 (stereo partly drawn) | i
O=C(c1ccc(F)c(Cl)c1)N1CCC2(CC1)CC(O)CCO2 (stereo not drawn) | i
COc1ccc(-c2nc(C3CC(=O)N(c4ccc(F)c(Cl)c4)C3)no2)c(OC)c1 (stereo not drawn) | i
COc1ccc(CN2Cc3cc(NC(=O)c4cccc(F)c4)ccc3OCC2=O)c(OC)c1 | i
Cc1ccc(S(=O)(=O)c2nnn3c2nc(NC(C)C)c2cc(Cl)ccc23)cc1C | i
Cn1cc(-c2cc3n(n2)CCC(=O)N3CCCC(=O)Nc2ccc(Cl)cc2)c2ccccc21 | i
Cc1ccc(N2CCN(S(=O)(=O)c3ccc4[nH]c5c(c4c3)CCCCC5)CC2)c(C)c1 | i
CN1C[C@H](O)C[C@H]1c1nnc2n1CCN(C(=O)CC1CCCCC1)CC2 | i
COc1ccc([C@H]2C[C@@H](O)[C@@H](O)[C@@H]2NC(=O)Cc2ccc(Cl)cc2)cc1 | i
COc1ccc(CN2CCC3(CC2)C(=NC2CCCCC2)NC(=O)N3c2cccc(OC)c2)cc1 | i
CCN(C(=O)c1sc2nc3n(c(=O)c2c1C)CCCCC3)c1ccc(OC)cc1 | i
COCCN1Cc2nc(Nc3ccc(C(F)(F)F)cc3)ccc2OCC1=O | 13µM
Cc1ccc(CN2C(=O)C3(c4ccccc42)N(c2ccc(C)c(Cl)c2)C(=O)CS3(=O)=O)cc1 (stereo not drawn) | i
CSc1ccc(C2c3c(-c4ccccc4O)n[nH]c3C(=O)N2Cc2ccncc2)cc1 (stereo not drawn) | 13µM
CN(C)CCNC(=O)c1n[nH]c2c1CN(C(=O)c1cc(F)ccc1F)CC2 | i
Cc1ccc(Cn2c(C3CCN(C(=O)c4ccc(C#N)cc4)CC3)n[nH]c2=O)cc1 | i
CO[C@H]1[C@H](NC(=O)C2CCN(C(C)=O)CC2)c2ccccc2C12CCNCC2 | i
CO[C@H]1C(=O)N(C2CCN(S(=O)(=O)c3c(C)noc3C)CC2)[C@H]1c1ccncc1 | i
CC(=O)c1ccc(NC(=O)N2C[C@@H]3C[C@H](C2)c2ccc(NC(=O)c4cccs4)c(=O)n2C3)cc1 | i

Source: PubChem (National Center for Advancing Translational Sciences (NCATS))
